Experimental data from PubChem BioAssay (NCI).
The panel holds about 79,000 compounds, 15% with a hit somewhere; the sample as a whole holds those more often. No stated cut-off is given here; in the data, active means growth inhibition above about 70%; inactive means the rest.

Columns and labels:
[1] = NCI Yeast Anticancer Drug Screen. Data for the rad50 strain (AID 155);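 further: 0% = growth of vehicle-only cultures of the same strain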; settings: S. cerevisiae rad50 strain growth inhibition; at 50.0 µM; stronger effect = higher value
Procedure, shortened: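 Yeast carrying a defined DNA repair defect were exposed to test compounds, and growth was compared with vehicle-treated controls to give percent inhibition.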

[2] = NCI Yeast Anticancer Drug Screen. Data for the mec2-1 strain (AID 157); settings: S. cerevisiae mec2-1 strain, at 50.0 µM, stronger effect = higher value
Procedure, shortened: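 Vehicle-treated cultures served as reference for growth inhibition of compound-exposed mec2-1 yeast.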

[3] = NCI Yeast Anticancer Drug Screen. Data for the sgs1 mgt1 strain (AID 161);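 further: 0% = growth of cultures given vehicle only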; settings: S. cerevisiae sgs1 mgt1 strain, at 50.0 µM, stronger effect = higher value
Procedure, shortened: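 Genetically altered yeast, compound exposure, growth inhibition relative to vehicle.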

[4] = NCI Yeast Anticancer Drug Screen. Data for the cln2 rad14 strain (AID 165);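 further: 0% = growth equal to vehicle treated cultures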; settings: S. cerevisiae cln2 rad14 strain, at 50.0 µM, stronger effect = higher value
Procedure, shortened: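 Each compound was tested on cln2 rad14 yeast. Inhibition of growth was calculated against vehicle-exposed controls.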

[5] = NCI Yeast Anticancer Drug Screen. Data for the bub3 strain (AID 167); settings: S. cerevisiae bub3 mutant strain, at 50.0 µM, stronger effect = higher value
Procedure, shortened: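 Compounds were applied to a genetically altered yeast strain carrying a cell-cycle control defect. Growth inhibition was scored against vehicle-treated controls.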

[6] = NCI Yeast Anticancer Drug Screen. Data for the mlh1 rad18 strain (AID 175); settings: S. cerevisiae mlh1 rad18 strain growth inhibition; at 50.0 µM; stronger effect = higher value
Procedure, shortened: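 Vehicle-treated cultures served as the reference for growth inhibition in a yeast strain carrying DNA damage repair alterations exposed to each compound.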

Measured: growth inhibition

COC1=C(OC)C(=O)C(C(=O)CCCCC(=O)O)=C(C)C1=O
inactive: [1] 4.8% | [2] 0.5% | [3] 8.5% | [4] -35.4% | [5] 2.9% | [6] 13.9%

CCC1(C)N=C(N)Nc2nc3cc(C)c(C)cc3n21 (stereo not given)
inactive: [1] 15.2% | [2] 17.7% | [3] 25.1% | [4] 7.05% | [5] 19.9% | [6] 21.4%

Cc1ccc(N=Nc2ccc(C)cc2NC(=O)c2ccc(Cl)c(Cl)c2)cc1
inactive: [1] -9.6% | [2] -11.2% | [3] -12% | [4] -13.1% | [5] 7.8% | [6] -20.4%

C/C(N=NC(=S)N1CC(C)OC(C)C1)=C1\C=CC=CN1O (stereo not given)
inactive: [1] -7.3% | [2] -2.15% | [3] 11.8% | [4] 12.3% | [5] 13.8% | [6] 8.85%

C(=C\c1csnn1)/c1cccnc1
inactive: [1] 29.9% | [2] -1.95% | [3] 2.05% | [4] 6.35% | [5] 9.3% | [6] 5.75%

COc1cccc(NC(=O)C(=O)C(C(C)=O)c2nc3ccc(Cl)cc3[nH]c2=O)c1 (stereo not given)
inactive: [1] -16.3% | [2] 3.7% | [3] -19.2% | [4] 15.4% | [5] 2.25% | [6] -5.4%

N#CC(=C1C=CC(=NOC(=O)c2ccccc2)C=C1)c1ccccc1
inactive: [1] -0.75% | [2] 1.2% | [3] 4.8% | [4] -5.75% | [5] -2.7% | [6] -6.85%

CC(C)C1=CC23CCC4C(C)(C(=O)O)CCCC4(C)C2CC1C1C(=O)N(c2ccccc2)C(=O)C13 (stereo not given)
inactive: [1] -7.45% | [2] -3.9% | [3] 1.55% | [4] 0.7% | [5] -40% | [6] 8.65%

CC(=O)Oc1ccc(OC(C)=O)c2cc3c(cc12)C(=O)C(C)=C(C)C3=O
inactive: [1] 0.4% | [2] 2.35% | [3] 1.1% | [4] -7.05% | [5] 3.35% | [6] 4.85%

C=CC[N+](CC)(CC)CC
inactive: [1] 12.3% | [2] -0.45% | [3] 2.35% | [4] 12.3% | [5] 19.4% | [6] 13.3%

Cc1cc(C)c2[nH]c(=O)c(Br)c(C)c2c1
inactive: [1] 29.8% | [2] 11.8% | [3] 34.2% | [4] 22.1% | [5] 3.85% | [6] 19.4%

CCN(CC)c1c(C)c(-c2ccccc2)oc(=O)c1Cl
inactive: [1] 0.3% | [2] -1.05% | [3] 3.7% | [4] 11.1% | [5] 6.85% | [6] 6.95%

Cc1cc2oc(=O)cc(C(=O)O)c2c(=O)o1
inactive: [1] -15.8% | [2] -9.55% | [3] -13.2% | [4] -17.6% | [5] -8.85% | [6] -16.1%

O=C1N=C2C=CC=CN2CC1O (stereo not given)
inactive: [1] -0.4% | [2] -11.2% | [3] -7.7% | [4] -13.2% | [5] 11.5% | [6] 15.3%

Cn1c(=O)c2nsnc2n(C)c1=O
inactive: [1] -21.1% | [2] -11% | [3] -14.2% | [4] -25.3% | [5] -3.7% | [6] 14.1%

C=CCNC(=S)N1CC(C)C(=O)Nc2ccccc21 (stereo not given)
inactive: [1] -26.1% | [2] -18.2% | [3] -29.9% | [4] 6.6% | [5] 11.3% | [6] -14.4%

COC(=O)CC(=O)c1cccc([N+](=O)[O-])c1
inactive: [1] 8.95% | [2] -22.1% | [3] -3.15% | [4] 16.5% | [5] -26.8% | [6] 0.15%

Brc1ccc(Br)c2nc(/C=C/c3ccccc3)ccc12
inactive: [1] 11.8% | [2] 1.85% | [3] -7% | [4] -22.6% | [5] 2.45% | [6] 8.25%

COc1ccc(CCN2C(CC(=O)c3ccccc3)CCCC2CC(=O)c2ccccc2)cc1OC (stereo not given)
inactive: [1] -8.05% | [2] -10.4% | [3] -0.9% | [4] -0.2% | [5] 0.65% | [6] -2.75%

COc1c2c(c(Cc3c4c(c(OC)c5c3OCO5)OC(C)C4)c3c1OCO3)CC(C)O2 (stereo not given)
inactive: [1] 24.1% | [2] 2.35% | [3] 5.65% | [4] 6.05% | [5] -10.1% | [6] -7.3%

CC(O)(C1CC1)C(C(=O)O)c1ccccc1 (stereo not given)
inactive: [1] -15.4% | [2] -6.85% | [3] 1.9% | [4] -26.7% | [5] 1.55% | [6] 10.6%

Cc1ccc(OC(=O)c2ccc([N+](=O)[O-])cc2)cc1C(C)C
inactive: [1] -15.6% | [2] -9.25% | [3] -11.7% | [4] -6.45% | [5] -10.1% | [6] -22%

CN(C)CCCC1c2ccccc2Oc2ccc(C(F)(F)F)cc21 (stereo not given)
inactive: [1] -9.45% | [2] -28.4% | [3] -11.9% | [4] -25.1% | [5] 41.9% | [6] 31.2%

O=S(=O)(O)c1cc2c3ccccc3ccc2c2ccccc12
inactive: [1] 1.75% | [2] -5.35% | [3] 13.8% | [4] -15.5% | [5] -1.35% | [6] 21.8%

CCCC(C)C(=O)OC1CCCC1 (stereo not given)
inactive: [1] 11% | [2] -8.1% | [3] 5.3% | [4] -5.1% | [5] 13.6% | [6] 2.95%

C=CCc1ccc(OC(=O)Nc2ccc(S(=O)(=O)N(C)C)cc2)c(OC)c1
inactive: [1] 26.6% | [2] 2% | [3] 22.8% | [4] 14.6% | [5] 6.75% | [6] 19.2%

O=[N+]([O-])c1cccc(-c2oc(C=Nc3ccccc3)c([N+](=O)[O-])c2-c2cccc([N+](=O)[O-])c2)c1
inactive: [1] -5% | [2] -0.8% | [3] 9.45% | [4] 14.4% | [5] 17.6% | [6] 19.6%

CC1=CCS(=O)(=O)C1
inactive: [1] 22.4% | [2] 1.55% | [3] 12.2% | [4] 10.3% | [5] -4.1% | [6] 29%

O=C(OCN1C(=O)C2C3C=CC(C2C1=O)C1C2C(=O)N(COC(=O)C4CCCN4)C(=O)C2C31)C1CCCN1 (stereo not given)
inactive: [1] 5% | [2] -15.6% | [3] -36.6% | [4] 2.95% | [5] -42.8% | [6] -10.1%

O=C1Cc2ccccc2NC(c2ccccc2)C1S(=O)(=O)c1ccccc1 (stereo not given)
inactive: [1] 7.05% | [2] 4.35% | [3] 9.3% | [4] -2.15% | [5] -0.05% | [6] 19.6%

CC1(N)CC2CCC1C2 (stereo not given)
inactive: [1] -3.5% | [2] -1.25% | [3] 5% | [4] -14.2% | [5] -21.4% | [6] 2.75%

COc1cc2cccnc2c2[nH]c(=O)c3c(c12)CCC3
inactive: [1] 13.9% | [2] 9.35% | [3] -6% | [4] -16.4% | [5] 7.2% | [6] 7.25%

NCc1cnccn1
inactive: [1] -7.05% | [2] 10.6% | [3] -4.65% | [4] 8.45% | [5] 1.1% | [6] -1.85%

Cn1cc(C(C)(c2ccccc2)c2cn(C)c3ccccc23)c2ccccc21
inactive: [1] -13.8% | [2] -6% | [3] -4.25% | [4] -24.2% | [5] -5.6% | [6] -11%

O=[N+]([O-])c1ccccc1SCl
inactive: [1] 11.7% | [2] 5.5% | [3] 5.05% | [4] -21.9% | [5] 2% | [6] 6.7%
